The values below come from PubChem BioAssay (NCATS).

Each structure is given as a SMILES string. Values joined by “and” are separate entries in the source; they are usually repeats but may differ in a detail not shown here. Identical values can stand only once. Inconclusive results are not listed. Entries that show only a call come without a potency. More than one record can exist for a structure, and the calls need not agree. Active and inactive are the calls of the source. Calls follow the shape of the dose curve; as a rule, active = well fitted inhibition curve with a large enough effect; inconclusive = small, poorly fitted or top-dose-only effect; inactive = flat fitted curve, though single readings scatter.
Potency is read from the fitted curve at half-maximal effect.

The assay relates to WaGa. Kind of assay: qHTS assay to identify novel small-molecules to repurpose for Merkel cell carcinoma treatment (AID 1296009). Also: nearly all actives have a fitted effect of over 60% in size. To be noted: MCC and control cell lines, CellTiter-Glo viability, 72 h; series mostly up to 46 µM. An outline of the steps:
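Cells were treated for 72 hr at 37 degree celsius with compounds in 8- or 11-point dose response. Viability was read by CellTiter-Glo luminescence, normalized to no-cell (cytotoxicity) and DMSO controls.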
In general terms: In qHTS, concentration-response curves come from the screen itself.
With `CN(C)c1ccc(C2Nc3ccc4ccccc4c3C3=C2C(=O)CC(C)(C)C3)cc1Br` (configuration not stated), the Potency result is “inactive”. To `COc1ccc2nc(S(=O)Cc3ncc(C)c(OC)c3C)[nH]c2c1` (configuration not stated) belongs “inactive”; to `Fc1ccc(Cl)cc1-c1nc(Nc2ccncc2)c2nccnc2n1`, “inactive”; to `CS(=O)(=O)Oc1ccc2c(NC(N)=O)c(C(=O)c3ccc(Cl)cc3Cl)oc2c1`, 833 nM (active). In the case of `CCC(C)n1ncn(-c2ccc(N3CCN(c4ccc(OC[C@H]5CO[C@](Cn6cncn6)(c6ccc(Cl)cc6Cl)O5)cc4)CC3)cc2)c1=O` (some centres not stated), the Potency result is “inactive”. Then `NC(=O)c1ccc(I)c([N+](=O)[O-])c1`, with “inactive”.

In the case of `Nc1ncnc2nc(-c3ccc(N4CCOCC4)nc3)cc(-c3cccc(Br)c3)c12`, the Potency result is “inactive”. With `COc1ccc(-c2c(-c3ccc(O)cc3O)n[nH]c2C)cc1`, the Potency entry is “inactive”. As for `Cc1c(CCOc2ccc(C(=O)O)cc2)c2cc(Cl)ccc2n1C(c1ccccc1)c1ccccc1`, the Potency entry is “inactive”. Then `Cc1ccnc(NS(=O)(=O)c2ccc(NC(=O)Nc3ccc(S(=O)(=O)Nc4nccc(C)n4)cc3)cc2)n1`, with “inactive”; and `C[C@]12CC[C@H](O)CC1=CC[C@@H]1[C@H]2CC[C@]2(C)C(c3cccnc3)=CC[C@H]12`, with “inactive”. To `OC(CN1CCC(Cc2ccc(F)cc2)CC1)c1ccc(Cl)cc1` (configuration not stated) belongs “inactive”; to `NC(=O)c1cnccn1`, “inactive”; to `NC(=O)C1CCCc2c1[nH]c1ccc(Cl)cc21` (configuration not stated), “inactive”. Then `NC(=O)c1ccc(-c2nc(-c3ccc4c(c3)OCO4)c(-c3ccccn3)[nH]2)cc1`, with “inactive”. For `CC[C@@H](C)[C@H](NC(=O)[C@H](CC1CCCCC1)NC(=O)c1ccno1)C(=O)N1CCC2(CCc3ccccc32)CC1`, the Potency entry was “inactive”. As to `CCCn1c(=O)c2[nH]c(C34CC5CC3C[C@@H](C5)C4)nc2n(CCC)c1=O`, the Potency entry was “inactive”. `Cc1ccc(N(CC2=NCCN2)c2cccc(O)c2)cc1`: the Potency result was “inactive”. Regarding `CCN(c1ccccc1)c1cc(NC)[n+](C)c(C)n1`, the Potency result is “inactive”. Take `C[C@]1(c2nc3c(C(N)=O)cccc3[nH]2)CCCN1`: the Potency entry was “inactive”. Then `COCCNCCCn1c(C(=O)CF)c(-c2ccc(C)cc2)c2c(N)ncnc21`, with “inactive”; and `Cc1cn[nH]c1`, with “inactive and 1.87 µM (active)”; and `Cc1n[nH]c(C)c1Cc1sc2c(c1C(=O)N1C[C@H](O)CO1)c(=O)n(C)c(=O)n2CC(C)C`, with “inactive”. To `CNC(=O)c1ccc(N2C(=S)N(c3ccc(C#N)c(C(F)(F)F)c3)C(=O)C2(C)C)cc1F` belongs “inactive”; to `O=C(C1CC1)N1CC[C@@H](Cn2c(-c3ccc(-c4ccc5occc5c4)cc3)nc3cnccc32)C1`, “inactive”; to `COc1ccccc1-c1cccc(-c2c(O)c3cc(C#N)c(Cl)cc3[nH]c2=O)c1`, “inactive”. On to `O=C(O)[C@@H](c1ccc(OCc2ccc3ccccc3n2)cc1)C1CCCC1`, for which the Potency result was “inactive”. To `O=S(=O)(N=Cc1c(O)ccc2ccccc12)c1cccs1` belongs “inactive”.

Take `CCCc1nn(C)c2c(=O)[nH]c(-c3cc(S(=O)(=O)N4CCN(C)CC4)ccc3OCC)nc12`: the Potency result is “inactive”.

`NNCCc1ccccc1`: the Potency result is “inactive”. As for `COc1ccc(CC2=NN3C([C@@H](CCc4ccccc4)[C@@H](C)O)=NC(C)C3C(=O)N2)cc1OC` (some centres not stated), the Potency result is “inactive”. In the case of `Nc1cccc(S(=O)(=O)N2CCCN(S(=O)(=O)c3ccc4c(c3)OCCO4)CC2)c1`, the Potency result is “inactive”.
